Values without a mark were called inactive. Calls come from the whole dose curve; as a rule, active = well fitted curve in the direction sought with a large enough effect; inconclusive = small, poorly fitted or top-dose-only effect, or another doubt; inactive = no such curve, though single readings can be large or run the other way.
What follows are compounds tested against Hexokinase-4 (Homo sapiens) + Glucokinase regulatory protein (Homo sapiens) (UniProt P35557+Q14397) (assay: qHTS assay for inhibitors of recombinant human GCK-GKRP interaction: HTRF assay (AID 743207;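 note: 0% = DMSO with GCK present and -100% = DMSO wells lacking GCK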)). Conditions: recombinant GCK-GKRP HTRF binding, 60 min, with sorbitol-6-phosphate; series mostly up to 57.5 µM; activity change, negative = inhibition: at the top concentration.
From the text: Glucokinase (GCK) is a glucose sensor in hepatocytes and pancreatic beta-cells. Hepatic GCK is regulated by glucokinase regulatory protein (GKRP), which is predominantly localized to the liver. GKRP binds to GCK inhibiting its activity in the fasting state while in the presence of glucose the GKRP is displaced. There is an additional layer of regulation by fructose 1-phosphate and fructose 6-phosphate, which inhibit and enhance the GCK-GKRP interaction, respectively. GCK plays a role in glucose homeostasis and there is an interest in the development of strategies to activate GCK to lower blood glucose levels in type 2 diabetes. To date the majority of effort has focused on direct activation of GCK and the assays developed herein look to activate GCK by inhibiting its binding to GKRP. A compound that inhibits the interaction of GCK with GKRP could be important for the treatment of diabetes and can also be used as a tool compound to further elucidate GCK-GKRP biology. To that end, we have developed an HTS biochemical assay using HTRF technology for to interrogate the GCK-GKRP interaction. This assay was screened against a small compound library to look for modulators of activity.
3 uL of 5 nM GST-GCK and 5 nM FLAG-GKRP proteins with 2 uM S6P (columns 1-2, 4-48; Millipore, Billerica, MA) are dispensed into Greiner, white solid-bottom 1536-well assay plates; columns 3 receive buffer without GCK as a control for maximum inhibition. Buffer contains 2 mM MgCl2, 25 mM KCl, 25 mM Hepes, 1 mM DTT, 0.1% Tween 20 and 0.025% BSA and the pH was adjusted to 7.1. Compounds (23 nL) are then transferred via Kalypsys pin tool equipped with 1536-pin array (10 nL slotted pins, V&P Scientific, San Diego, CA). The library compounds are in columns 5-48 and columns 1-4 serve as controls with DMSO in columns 1 and 3 and 26 mM 1:1.5 fold serial of gluckokinase activator (GKA-EMD) in column 2 and 26 mM of the glucokinase activator (GKA-EMD) in column 4. Following addition of compound, 1 uL of detection antibodies (anti-Flag XL 665 and anti-GST K in reconstitution buffer from Cisbio, Bedford, MA; 0.7 ng/well and 0.0945 ng/well, respectively) is added, and the mixture is allowed to equilibrate for 60 minutes at room temperature. Data are normalized to DMSO-treated control columns with (maximum signal) and without (minimum signal) enzyme. Plates were read on an Envision plate reader (PerkinElmer, Shelton, CT, USA) with excitation at 320 nm and dual-wavelength detection at the Fret donor wavelength (615 nm) and the FRET acceptor wavelength (665 nm).

Chain of Hexokinase-4 (Homo sapiens) + Glucokinase regulatory protein (Homo sapiens) (P35557 whole entry, looked up): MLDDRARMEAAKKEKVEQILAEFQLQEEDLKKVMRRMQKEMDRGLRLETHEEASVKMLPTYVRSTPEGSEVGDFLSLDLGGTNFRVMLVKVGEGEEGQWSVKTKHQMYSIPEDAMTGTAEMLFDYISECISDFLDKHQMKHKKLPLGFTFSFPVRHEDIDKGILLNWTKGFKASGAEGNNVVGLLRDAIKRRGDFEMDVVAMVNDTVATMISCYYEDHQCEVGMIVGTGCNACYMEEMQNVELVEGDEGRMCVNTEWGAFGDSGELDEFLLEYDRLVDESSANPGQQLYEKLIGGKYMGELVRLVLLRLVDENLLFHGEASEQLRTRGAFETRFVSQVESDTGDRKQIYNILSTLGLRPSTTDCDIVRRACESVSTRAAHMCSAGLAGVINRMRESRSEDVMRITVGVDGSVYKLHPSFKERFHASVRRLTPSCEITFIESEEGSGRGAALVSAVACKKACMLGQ
Chain of Hexokinase-4 (Homo sapiens) + Glucokinase regulatory protein (Homo sapiens) (Q14397 whole entry, looked up): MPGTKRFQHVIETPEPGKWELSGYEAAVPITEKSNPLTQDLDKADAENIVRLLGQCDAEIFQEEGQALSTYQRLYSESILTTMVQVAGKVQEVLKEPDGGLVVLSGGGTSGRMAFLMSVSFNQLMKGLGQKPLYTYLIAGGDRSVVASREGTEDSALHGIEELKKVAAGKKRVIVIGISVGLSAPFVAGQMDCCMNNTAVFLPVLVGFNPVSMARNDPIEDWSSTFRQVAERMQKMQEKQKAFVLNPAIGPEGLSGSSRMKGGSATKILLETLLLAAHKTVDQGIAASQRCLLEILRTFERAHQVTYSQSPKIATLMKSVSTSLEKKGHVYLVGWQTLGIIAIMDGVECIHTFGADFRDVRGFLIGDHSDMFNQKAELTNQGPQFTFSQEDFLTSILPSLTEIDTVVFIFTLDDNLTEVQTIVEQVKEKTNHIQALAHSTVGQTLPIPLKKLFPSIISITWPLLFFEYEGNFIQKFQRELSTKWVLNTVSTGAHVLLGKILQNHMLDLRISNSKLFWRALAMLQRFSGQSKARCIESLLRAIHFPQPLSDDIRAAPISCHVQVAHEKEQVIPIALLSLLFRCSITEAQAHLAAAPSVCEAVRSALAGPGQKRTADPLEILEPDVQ

Row | Structure (SMILES) | activity change, negative = inhibition [%]
1 | CCCN(CCC)CCc1cccc2c1CC(=O)N2 | -3.81
2 | CCn1cc(C(=O)O)c(=O)c2cc3c(cc21)OCO3 | -17.9
3 | NC/C=C/C(=O)O | -1.62
4 | CCc1cccc(N(C)C(N)=Nc2cccc3ccccc23)c1 | -2.81
5 | C[C@]12CCC(=O)C=C1CC[C@@H]1[C@@H]2CC[C@@]2(C)[C@H]1CC[C@]2(O)C(=O)CO | -10.6
6 | CN(C)CCCN1c2ccccc2Sc2ccc(C(F)(F)F)cc21 | 6.68
7 | Nc1nc(N)c2nc(-c3ccccc3)c(N)nc2n1 | 0.977
8 | Brc1c(NC2=NCCN2)ccc2nccnc12 | 14.7
9 | CN1C[C@H](C(=O)N[C@]2(C)O[C@@]3(O)[C@@H]4CCCN4C(=O)[C@H](Cc4ccccc4)N3C2=O)C[C@@H]2c3cccc4[nH]cc(c34)C[C@H]21 | 6.92
10 | CN(C)CC[C@@H](c1ccc(Br)cc1)c1ccccn1 | -6.2
11 | Cc1ccc(Cl)c(Nc2ccccc2C(=O)O)c1Cl | -4.44
12 | c1cc(CN2CCCCC2)cc(OCCCNc2nc3ccccc3s2)c1 | 5.41
13 | O=C(O)CN(CCN(CC(=O)O)CC(=O)O)CCN(CC(=O)O)CC(=O)O | -7.83
14 | C[N+](C)(C)CCOC(=O)CCC(=O)OCC[N+](C)(C)C | 6.57
15 | c1ccc2c(c1)CCCC2C1=NCCN1 (stereo not given) | 3.41
16 | CCOC(=O)C1=C(C)NC(C)=C(C(=O)OC)C1c1cccc(Cl)c1Cl (stereo not given) | -4
17 | O=C(O)CN(CCOCCOCCN(CC(=O)O)CC(=O)O)CC(=O)O | 3.36
18 | CN(C)CCOC(=O)COc1ccc(Cl)cc1 | 20
19 | CO[C@@]1(NC(=O)CSCC#N)C(=O)N2C(C(=O)O)=C(CSc3nnnn3C)CS[C@@H]21 | 1.1
20 | C[N+](C)(C)CCCCCCCCCC[N+](C)(C)C | 6.35

Row | Structure (SMILES) | activity change, negative = inhibition [%]
21 | Cc1ccc(=O)n(-c2ccccc2)c1 | 4.31
22 | O=c1[nH]c(=O)n([C@H]2C[C@H](O)[C@@H](CO)O2)cc1Br | 3.58
23 | COCC(=O)O[C@]1(CCN(C)CCCc2nc3ccccc3[nH]2)CCc2cc(F)ccc2[C@@H]1C(C)C | -2.46
24 | CC(C)NCC(O)c1cc(O)cc(O)c1 (stereo not given) | -2.56
25 | CCOC(=O)c1cnc2c(cnn2CC)c1NN=C(C)C | 7.03
26 | C[C@H](CS)C(=O)N1CCC[C@H]1C(=O)O | -7.35
27 | CCN1CCC[C@H]1CNC(=O)c1c(O)c(Cl)cc(Cl)c1OC | -3.24
28 | CCCCCCCC/C=C\CCCCCCCC(=O)NCc1ccc(O)c(OC)c1 | 14.7
29 | NC(N)=NC(=O)Cc1c(Cl)cccc1Cl | -9.75
30 | NC(Cc1ccc(Cl)cc1)C(=O)O (stereo not given) | 1.94
31 | C(=C\c1ccccc1)/CN1CCN(C(c2ccccc2)c2ccccc2)CC1 | -7.05
32 | CCCN1C[C@H](CSC)C[C@@H]2c3cccc4[nH]cc(c34)C[C@H]21 | 4.81
33 | CN(C)CCN(Cc1cccs1)c1ccccn1 | 13.9
34 | O=C(CCCN1CCC(O)(c2cccc(C(F)(F)F)c2)CC1)c1ccc(F)cc1 | 11.5
35 | NCCCNCCSP(=O)(O)O | 3.87
36 | CCn1ccnc1CC1COc2ccccc2O1 (stereo not given) | -9.42
37 | CN=C(NC#N)NCCSCc1nc[nH]c1C | 3.8
38 | NC(=O)c1ncn([C@@H]2O[C@H](CO)[C@@H](O)[C@H]2O)c1O | 2.86
39 | CC(C)[N+](C)(CCOC(=O)C1c2ccccc2Oc2ccccc21)C(C)C | 1.68
40 | CCCCNc1ccc(C(=O)OCCN(C)C)cc1 | -2.65

Source: PubChem BioAssay (NCATS)
